As a reminder, the AC50 is the concentration giving half of the maximal activity seen.

Results filed as inconclusive are left out. The source made the active and inactive calls. The calls were made as follows: active = hit-call score of the fitted dose curve at least 0.9, where 1 is the maximum; inconclusive = response in the unintended direction; inactive = score below 0.9.

Chain of human Sirtuin 1 (SIRT1), SIRT1 (gene 23411) (Q96EB6 whole entry, looked up): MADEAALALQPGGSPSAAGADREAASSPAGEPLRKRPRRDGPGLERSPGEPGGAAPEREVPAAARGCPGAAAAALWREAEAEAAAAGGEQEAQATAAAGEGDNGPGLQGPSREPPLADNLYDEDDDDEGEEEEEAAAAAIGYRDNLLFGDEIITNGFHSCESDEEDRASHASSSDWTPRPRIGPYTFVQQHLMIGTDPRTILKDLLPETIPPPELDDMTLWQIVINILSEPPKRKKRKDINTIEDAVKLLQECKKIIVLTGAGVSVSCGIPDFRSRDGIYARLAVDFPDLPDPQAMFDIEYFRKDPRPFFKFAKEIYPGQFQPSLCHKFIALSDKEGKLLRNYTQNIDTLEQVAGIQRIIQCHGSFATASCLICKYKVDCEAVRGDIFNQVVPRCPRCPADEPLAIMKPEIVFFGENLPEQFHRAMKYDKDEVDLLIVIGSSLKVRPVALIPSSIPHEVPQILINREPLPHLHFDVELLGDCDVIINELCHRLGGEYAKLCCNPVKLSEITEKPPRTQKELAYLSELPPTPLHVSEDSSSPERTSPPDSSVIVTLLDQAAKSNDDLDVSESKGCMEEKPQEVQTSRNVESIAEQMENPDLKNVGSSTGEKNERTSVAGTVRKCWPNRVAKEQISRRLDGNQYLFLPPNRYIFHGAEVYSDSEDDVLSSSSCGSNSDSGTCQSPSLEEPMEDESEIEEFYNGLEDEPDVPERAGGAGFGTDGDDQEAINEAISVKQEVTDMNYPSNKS
Chain of human Sirtuin 3 (SIRT3), SIRT3 (gene 23410) (Q9NTG7 whole entry, looked up): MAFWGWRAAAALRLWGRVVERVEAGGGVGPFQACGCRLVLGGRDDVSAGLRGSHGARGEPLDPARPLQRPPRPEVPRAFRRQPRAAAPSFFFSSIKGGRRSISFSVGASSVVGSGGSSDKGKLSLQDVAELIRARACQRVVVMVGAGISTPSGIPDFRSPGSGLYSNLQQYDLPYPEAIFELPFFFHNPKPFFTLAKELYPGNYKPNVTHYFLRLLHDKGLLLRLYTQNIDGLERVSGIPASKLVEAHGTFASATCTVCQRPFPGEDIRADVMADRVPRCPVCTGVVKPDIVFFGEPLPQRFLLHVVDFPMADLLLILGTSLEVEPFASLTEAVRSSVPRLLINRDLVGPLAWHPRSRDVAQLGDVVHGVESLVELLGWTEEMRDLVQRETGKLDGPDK
Chain of rabbit Imidazoline 2 Central (I2C), CKB (gene 100009085) (P00567 whole entry, looked up): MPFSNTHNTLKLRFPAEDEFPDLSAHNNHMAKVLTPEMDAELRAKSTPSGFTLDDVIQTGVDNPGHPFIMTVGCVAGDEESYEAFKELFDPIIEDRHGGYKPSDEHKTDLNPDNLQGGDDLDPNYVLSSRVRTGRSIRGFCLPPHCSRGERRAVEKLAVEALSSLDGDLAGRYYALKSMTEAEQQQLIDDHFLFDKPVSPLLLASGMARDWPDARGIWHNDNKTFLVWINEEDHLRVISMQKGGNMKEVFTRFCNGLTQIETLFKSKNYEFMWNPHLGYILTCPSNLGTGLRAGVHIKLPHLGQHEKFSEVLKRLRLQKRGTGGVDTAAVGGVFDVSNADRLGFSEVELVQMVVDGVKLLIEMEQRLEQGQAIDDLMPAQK
Chain of human SRC Proto-Oncogene, Non-receptor Tyrosine Kinase (SRC), SRC (gene 6714) (P12931 whole entry, looked up): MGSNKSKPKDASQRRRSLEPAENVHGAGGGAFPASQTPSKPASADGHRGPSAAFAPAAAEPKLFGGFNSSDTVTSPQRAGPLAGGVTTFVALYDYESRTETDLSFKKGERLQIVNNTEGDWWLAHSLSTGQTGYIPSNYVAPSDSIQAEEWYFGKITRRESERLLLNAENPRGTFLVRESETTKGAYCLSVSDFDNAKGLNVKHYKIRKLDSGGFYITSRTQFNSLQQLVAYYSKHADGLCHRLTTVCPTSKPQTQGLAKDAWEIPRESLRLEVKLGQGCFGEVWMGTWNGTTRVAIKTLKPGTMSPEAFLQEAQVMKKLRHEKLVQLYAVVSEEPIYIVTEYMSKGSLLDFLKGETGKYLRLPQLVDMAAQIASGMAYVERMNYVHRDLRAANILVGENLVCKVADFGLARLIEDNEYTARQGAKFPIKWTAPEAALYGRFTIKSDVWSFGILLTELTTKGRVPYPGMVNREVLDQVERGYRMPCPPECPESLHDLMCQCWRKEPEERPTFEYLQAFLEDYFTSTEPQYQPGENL
Chain of human Vascular Endothelial Growth Factor Receptor 1 (VEGFR1), FLT1 (gene 2321) (P17948 whole entry, looked up): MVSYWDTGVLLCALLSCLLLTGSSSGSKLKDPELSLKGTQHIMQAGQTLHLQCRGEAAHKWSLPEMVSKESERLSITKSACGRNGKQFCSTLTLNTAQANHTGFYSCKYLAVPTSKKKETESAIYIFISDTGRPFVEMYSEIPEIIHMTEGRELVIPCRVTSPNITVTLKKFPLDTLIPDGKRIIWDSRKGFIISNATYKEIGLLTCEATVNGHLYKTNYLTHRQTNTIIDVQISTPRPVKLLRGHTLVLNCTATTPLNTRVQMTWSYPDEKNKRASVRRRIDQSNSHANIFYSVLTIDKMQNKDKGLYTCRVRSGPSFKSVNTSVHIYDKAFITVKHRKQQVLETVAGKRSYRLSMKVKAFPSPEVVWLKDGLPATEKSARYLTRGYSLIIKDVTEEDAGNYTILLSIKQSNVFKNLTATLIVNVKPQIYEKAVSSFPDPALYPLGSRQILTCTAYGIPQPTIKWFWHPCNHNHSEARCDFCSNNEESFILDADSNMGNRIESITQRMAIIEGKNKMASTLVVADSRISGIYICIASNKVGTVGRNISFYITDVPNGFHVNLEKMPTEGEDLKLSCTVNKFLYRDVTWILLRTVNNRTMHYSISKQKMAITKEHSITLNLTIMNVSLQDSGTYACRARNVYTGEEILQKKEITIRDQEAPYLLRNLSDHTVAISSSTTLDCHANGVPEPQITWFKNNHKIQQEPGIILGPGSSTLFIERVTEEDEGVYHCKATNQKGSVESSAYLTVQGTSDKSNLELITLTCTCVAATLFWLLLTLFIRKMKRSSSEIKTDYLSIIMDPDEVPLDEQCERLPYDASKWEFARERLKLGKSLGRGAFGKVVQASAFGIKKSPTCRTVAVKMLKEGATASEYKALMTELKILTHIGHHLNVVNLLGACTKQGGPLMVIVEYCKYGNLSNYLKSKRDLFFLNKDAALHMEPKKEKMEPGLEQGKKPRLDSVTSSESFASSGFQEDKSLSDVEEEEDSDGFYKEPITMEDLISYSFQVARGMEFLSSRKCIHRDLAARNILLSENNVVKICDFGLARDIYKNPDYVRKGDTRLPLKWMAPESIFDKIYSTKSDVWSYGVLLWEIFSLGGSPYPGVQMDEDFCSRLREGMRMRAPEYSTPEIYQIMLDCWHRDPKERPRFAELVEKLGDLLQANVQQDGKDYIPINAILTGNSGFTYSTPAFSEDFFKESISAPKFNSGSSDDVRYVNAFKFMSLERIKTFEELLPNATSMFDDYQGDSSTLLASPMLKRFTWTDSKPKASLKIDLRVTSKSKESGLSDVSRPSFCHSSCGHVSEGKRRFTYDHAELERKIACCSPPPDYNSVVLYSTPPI

In one test the target is human Protein Tyrosine Phosphatase Receptor Type M (PTPRM), PTPRM (gene 5797) (UniProt P28827). Put plainly: NVS_ENZ_hPTPRM: NovaScreen (NVS) Enzymatic Assay for human Protein Tyrosine Phosphatase Receptor Type M (PTPRM) (AID 2283215). In outline: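 Read-out is fluorescence after electrophoretic separation of substrate and product, taken 1.33 h post-dosing with recombinant enzyme. Compounds screened at 25 uM in duplicate, then concentration series for actives; activity as signal loss relative to DMSO.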
Chain of human Protein Tyrosine Phosphatase Receptor Type M (PTPRM), PTPRM (gene 5797) (P28827 whole entry, looked up): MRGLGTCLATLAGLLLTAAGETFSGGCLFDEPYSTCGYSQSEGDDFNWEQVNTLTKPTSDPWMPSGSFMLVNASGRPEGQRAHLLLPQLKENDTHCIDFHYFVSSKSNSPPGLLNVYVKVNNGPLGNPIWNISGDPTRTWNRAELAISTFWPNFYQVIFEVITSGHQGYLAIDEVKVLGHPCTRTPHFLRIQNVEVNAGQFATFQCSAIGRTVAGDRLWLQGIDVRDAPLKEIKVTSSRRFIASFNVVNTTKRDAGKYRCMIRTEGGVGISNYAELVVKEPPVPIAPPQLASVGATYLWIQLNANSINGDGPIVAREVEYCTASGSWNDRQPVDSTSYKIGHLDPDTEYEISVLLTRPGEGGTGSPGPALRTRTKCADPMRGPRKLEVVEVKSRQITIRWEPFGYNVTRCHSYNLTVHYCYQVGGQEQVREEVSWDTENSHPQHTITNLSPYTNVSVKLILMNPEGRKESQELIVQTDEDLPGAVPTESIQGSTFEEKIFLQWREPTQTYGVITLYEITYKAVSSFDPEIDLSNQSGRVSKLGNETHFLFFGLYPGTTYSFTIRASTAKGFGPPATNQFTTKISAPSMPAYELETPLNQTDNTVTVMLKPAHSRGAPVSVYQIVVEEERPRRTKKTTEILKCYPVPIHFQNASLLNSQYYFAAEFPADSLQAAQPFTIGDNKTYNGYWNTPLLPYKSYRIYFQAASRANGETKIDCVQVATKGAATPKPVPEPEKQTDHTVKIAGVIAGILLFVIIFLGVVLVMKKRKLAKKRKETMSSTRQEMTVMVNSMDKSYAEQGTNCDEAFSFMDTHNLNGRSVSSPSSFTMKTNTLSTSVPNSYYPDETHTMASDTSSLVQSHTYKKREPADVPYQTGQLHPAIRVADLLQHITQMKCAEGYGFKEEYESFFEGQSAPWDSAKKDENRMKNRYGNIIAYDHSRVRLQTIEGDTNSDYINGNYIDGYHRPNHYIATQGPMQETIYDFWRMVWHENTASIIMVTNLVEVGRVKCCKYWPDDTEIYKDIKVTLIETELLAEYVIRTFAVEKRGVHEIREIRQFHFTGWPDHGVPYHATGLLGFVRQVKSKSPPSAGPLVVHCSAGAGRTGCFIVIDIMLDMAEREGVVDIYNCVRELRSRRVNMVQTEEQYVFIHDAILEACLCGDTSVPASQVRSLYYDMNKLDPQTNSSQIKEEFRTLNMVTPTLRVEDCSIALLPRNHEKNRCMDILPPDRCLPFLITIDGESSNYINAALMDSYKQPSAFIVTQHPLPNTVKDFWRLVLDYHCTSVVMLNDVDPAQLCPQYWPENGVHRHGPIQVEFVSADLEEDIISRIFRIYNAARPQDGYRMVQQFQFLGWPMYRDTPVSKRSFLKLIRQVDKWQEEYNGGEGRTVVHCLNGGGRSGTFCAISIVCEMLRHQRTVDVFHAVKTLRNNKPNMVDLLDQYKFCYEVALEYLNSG
With `CCCCOC(=O)CCCCC(=O)OCCCC`, the call was inactive. Consider `O=C1NC(=O)C(c2ccccc2)(c2ccccc2)N1`, for which the result was inactive. With `COc1ccc(OC(F)(F)F)cc1CN[C@H]1CCCN[C@H]1c1ccccc1`, the compound was classed as inactive.

A further test concerns the target human Sirtuin 2 (SIRT2), SIRT2 (gene 22933) (UniProt Q8IXJ6). Put plainly: NVS_ENZ_hSIRT2: NovaScreen (NVS) Enzymatic Assay for human Sirtuin 2 (SIRT2) (AID 2283217). In outline: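 Single-point duplicate screen at 25 uM, then concentration-response (max 50 uM) for chemicals passing threshold. Enzyme activity of recombinant human SIRT2 measured after 1 hr by fluorescence with mobility-shift separation of product; DMSO baseline.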
As to `C=CCc1ccc(OC)c(OC)c1`, the call was inactive. As for `CN(C)C(=O)NC1(c2ccccc2)CCN(CCC[C@]2(c3ccc(Cl)c(Cl)c3)CCCN(C(=O)c3ccccc3)C2)CC1`, the AC50 was 1.69 µM (active). As to `O=C(N[C@@H](c1ccccc1)[C@@H]1CCCCN1)c1cccc(C(F)(F)F)c1Cl`, the compound was classed as inactive. Regarding `CCN(CC)CCOc1ccc(C(=C(Cl)c2ccccc2)c2ccccc2)cc1`, the AC50 is 21 µM (active).

As for `Cc1occc(=O)c1O`, the call was inactive.

Another test has as its target human Sirtuin 1 (SIRT1), SIRT1 (gene 23411) (UniProt Q96EB6). Put plainly: NVS_ENZ_hSIRT1: NovaScreen (NVS) Enzymatic Assay for human Sirtuin 1 (SIRT1) (AID 2283219). The essentials: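 Cell-free recombinant SIRT1 with a fluorescent substrate; substrate and product separated by electrophoretic mobility shift and read by fluorescence intensity, 1 h after dosing. Primary screen at 25 uM in duplicate; hits re-run in concentration-response up to 50 uM, relative to DMSO.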
Turning to `N[C@@H](Cc1c[nH]c2ccccc12)C(=O)O`, the result was inactive. Regarding `CC(C)(O)c1ccc(CNC(=O)c2cccnc2Oc2ccc(F)cc2)cc1`, the outcome was inactive. Turning to `CC1=C(C)S(=O)(=O)CCS1(=O)=O`, the compound was classed as inactive. As to `Cc1cc(SC2=C(O)C[C@@](CCc3ccc(N)cc3)(C(C)C)OC2=O)c(C(C)(C)C)cc1CO`, the compound was called inactive.

On to `O=C(Oc1ccccc1)c1cccc(C(=O)Oc2ccccc2)c1`, for which the compound was called inactive. As to `COC(=O)CCC(=O)OC`, the result was inactive.

The next test concerns the target human Sirtuin 3 (SIRT3), SIRT3 (gene 23410) (UniProt Q9NTG7). Briefly: NVS_ENZ_hSIRT3: NovaScreen (NVS) Enzymatic Assay for human Sirtuin 3 (SIRT3) (AID 2283222). The essentials:
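Cell-free enzyme assay with recombinant protein and fluorescent substrate, product separated by electrophoretic mobility shift; read 1 hour after dosing. Screened in duplicate at 25 uM, then singleton concentration-response up to 50 uM; loss of signal versus DMSO.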
Regarding `O=C1NC(=O)C(c2ccccc2)(c2ccccc2)N1`, the compound was classed as inactive.

As to `O=C(N[C@@H](c1ccccc1)[C@@H]1CCCCN1)c1cccc(C(F)(F)F)c1Cl`, the outcome was inactive. For the compound `CCN(CC)CCOc1ccc(C(=C(Cl)c2ccccc2)c2ccccc2)cc1`, the call was inactive. Consider `CC(C)OC(=O)C(C)(C)Oc1ccc(C(=O)c2ccc(Cl)cc2)cc1`, for which the AC50 is 8.69 µM (active). Consider `COC(=O)CCC(=O)OC`, for which the compound was called inactive.

The next test has as its target human SRC Proto-Oncogene, Non-receptor Tyrosine Kinase (SRC), SRC (gene 6714) (UniProt P12931). Put plainly: NVS_ENZ_hSRC: NovaScreen (NVS) Enzymatic Assay for human SRC Proto-Oncogene, Non-receptor Tyrosine Kinase (SRC) (AID 2283223). In outline: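 Compounds passing 30% inhibition at 25 uM (duplicate) were titrated to a top concentration of 50 uM. Enzyme activity read by fluorescence with mobility-shift substrate/product separation after 1 h; DMSO baseline.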
As to `CCCCc1nc2cccnc2n1Cc1ccc(-c2ccccc2-c2nnn[nH]2)cc1`, the result was inactive. Regarding `CCCCCCCCCCCCCCOS(=O)(=O)O`, the AC50 is 37.1 µM (active). Consider `CC(=O)O`, for which the call was inactive.

Another test deals with human Vascular Endothelial Growth Factor Receptor 1 (VEGFR1), FLT1 (gene 2321) (UniProt P17948). Put plainly: NVS_ENZ_hVEGFR1: NovaScreen (NVS) Enzymatic Assay for human Vascular Endothelial Growth Factor Receptor 1 (VEGFR1) (AID 2283226). The procedure:
NVS_ENZ_hVEGFR1 is a biochemical, single-readout assay that uses extracted gene-proteins in a cell-free assay. Measurements were taken 1 hour after chemical dosing in a 384-well plate.NVS_ENZ_hVEGFR1 is one of one assay component(s) measured or calculated from the NVS_ENZ_hVEGFR1 assay. It is designed to make measurements of enzyme activity, a form of enzyme reporter, as detected with fluorescence intensity signals by Fluorescence and electrophoretic mobility shift technology.Data from the assay component NVS_ENZ_hVEGFR1 was analyzed into 1 assay endpoint. This assay endpoint, NVS_ENZ_hVEGFR1, was analyzed in the positive analysis fitting direction relative to DMSO as the negative control and baseline of activity. Using a type of enzyme reporter, loss-of-signal activity can be used to understand changes in the enzymatic activity as they relate to the gene FLT1. Furthermore, this assay endpoint can be referred to as a primary readout, because this assay has produced multiple assay endpoints where this one serves a enzymatic activity function. To generalize the intended target to other relatable targets, this assay endpoint is annotated to the kinase intended target family, where the subfamily is receptor tyrosine kinase.
Binding assays used specific radioligands (tritiated, iodinated) with non-radioactive competitive displacement ligands in agonist or antagonist protocols (as indicated) and various reference compounds and inhibitors to titrate specific binding to receptors and transporters. Most enzyme assays (CYPs, kinases, phosphatases, proteases, HDACs) used recombinant protein and specific substrates (fluorescence mostly, some colorimetric and radioactive) and inhibitors, followed by a biochemical separation of substrate and product. All assays for the biochemical HTS were initially run in duplicate at a single concentration (10 uM for CYP450 assays and 25 uM for all others). […] Each assay was run with positive and negative controls, and concurrent controls on every plate. […]
In the case of `O=C1NC(=O)C(c2ccccc2)(c2ccccc2)N1`, the result was inactive. Take `CN(C)C(=O)NC1(c2ccccc2)CCN(CC[C@@]2(c3ccc(F)c(F)c3)CN(C(=O)c3ccccc3)CCO2)CC1`: the result was inactive. Consider `COc1ccc(OC(F)(F)F)cc1CN[C@H]1CCCN[C@H]1c1ccccc1`, for which the call was inactive.

For a further test, the target named is rabbit Imidazoline 2 Central (I2C), CKB (gene 100009085) (UniProt P00567). Put plainly: NVS_ENZ_rabI2C: NovaScreen (NVS) Enzymatic Assay for rabbit Imidazoline 2 Central (I2C) (AID 2283228). In outline:
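Rabbit brain membranes, cell-free; readout by filter-based scintillation counting 1.5 hours after dosing, loss of signal vs DMSO. Initial duplicate test at 25 uM, then concentration-response with 50 uM top concentration.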
In the case of `NC1CCCCC1`, the AC50 was 30.3 µM (active).

Consider `Cn1cnc2c1c(=O)[nH]c(=O)n2C`, for which the call was inactive. With `O=C(O)c1[nH]n(-c2ccc(S(=O)(=O)O)cc2)c(=O)c1N=Nc1ccc(S(=O)(=O)O)cc1`, the outcome was inactive.

`CCCCCCCCCC[N+](C)(C)[O-]`: the concentration at half-maximal activity (AC50) was 8.08 µM (active). On the same count and under the same terms, in the case of `Nc1nc(=S)c2[nH]cnc2[nH]1` it was 20.7 µM (active); in that of `CCN(CC)CCOc1ccc(C(=C(Cl)c2ccccc2)c2ccccc2)cc1`, 9.71 µM (active). Consider `CC(C)(O)c1ccc(CNC(=O)c2cccnc2Oc2ccc(F)cc2)cc1`, for which the compound was called inactive. On the same count and under the same terms, the result for `CN(C)C(=O)NC1(c2ccccc2)CCN(CC[C@@]2(c3ccc(F)c(F)c3)CN(C(=O)c3ccccc3)CCO2)CC1` reads “inactive”; that for `NC(=Nc1ccccc1)Nc1ccccc1`, “inactive”; that for `COC(=O)[C@H]1[C@H]2C[C@@H]3c4[nH]c5cc(OC)ccc5c4CCN3C[C@H]2C[C@@H](OC(=O)c2cc(OC)c(OC)c(OC)c2)[C@@H]1OC`, “inactive”. For the compound `COc1ccc(OC(F)(F)F)cc1CN[C@H]1CCCN[C@H]1c1ccccc1`, the AC50 is 15 µM (active).

Take `CCc1nc(N)nc(N)c1-c1ccc(Cl)cc1`: the AC50 was 2.83 µM (active).
